Rows were chosen to be rich in hits. Some 10% of all compounds tested hit in one or more screens of this group.
G9a block = blocks human histone lysine methyltransferase G9a; 350,000 tested, 8.8% active; Potency, µM (top dose mostly 102 µM), actives largely listed as inhibitors; AID 504332; G9a H3K9 monomethylation, AlphaScreen, 2 h; Q96KQ7; also: nearly all actives have a fitted effect of over 75% in size
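G9a (20 nM) preincubated 15 min RT with compounds, then 500 nM biotinylated H3K9 peptide and 20 uM SAM added; 2 h RT reaction. Monomethyl-H3K9 product detected by AlphaScreen with anti-H3K9me1 antibody, streptavidin donor and anti-rabbit IgG acceptor beads.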
JMJD2A Tudor inh = JMJD2A Tudor domain (human) inhibition; O75164; AlphaScreen JMJD2A-Tudor / H3K4me3 peptide binding; Potency, µM (top dose mostly 114 µM), most hits filed as inhibitors; 390,000 tested, 4.4% active; AID 504339; also: nearly all actives have a fitted effect of over 50% in size
BAZ2B inh = BAZ2B (human) inhibition; AlphaScreen BAZ2B-H3K14Ac peptide displacement; Potency, µM (highest dose often 114 µM), actives largely listed as inhibitors; 360,000 tested, 4.4% active; AID 504333; also: nearly all actives have a fitted effect of over 60% in size
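BAZ2B 50 nM plus b-H3(5-23)K14Ac 50 nM, PBS pH 7.4/0.01% Tween-20, 30 min RT; compound added (max 110 uM), 30 min RT; streptavidin donor/Ni-chelate acceptor beads 10 ug/mL final, 20 min dark; AlphaScreen read.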
L3MBTL1 inh = blocks human L3MBTL1; Q9Y468; AlphaScreen L3MBTL1–H3K9me1 peptide binding; Potency, µM (doses to about 57.1 µM), most hits filed as inhibitors; 230,000 tested, 0.66% active; also: nearly all actives have a fitted effect of over 60% in size
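L3MBTL1 (50 nM) pre-complexed 30 min with biotinylated H3(1-15)K9me1 peptide (75 nM), then compounds added for 30 min at room temperature; AlphaScreen streptavidin donor/nickel chelate acceptor beads (10 ug/mL final) read after 30 min dark incubation.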
GLS inhibitor = glutaminase GLS (human) inhibition; 410,000 tested, 0.21% active; GLS enzymatic activity, qHTS titration; Potency, µM (top dose mostly 45.5 µM), hits mostly inhibitors
Target sequence (O94925 whole entry, looked up): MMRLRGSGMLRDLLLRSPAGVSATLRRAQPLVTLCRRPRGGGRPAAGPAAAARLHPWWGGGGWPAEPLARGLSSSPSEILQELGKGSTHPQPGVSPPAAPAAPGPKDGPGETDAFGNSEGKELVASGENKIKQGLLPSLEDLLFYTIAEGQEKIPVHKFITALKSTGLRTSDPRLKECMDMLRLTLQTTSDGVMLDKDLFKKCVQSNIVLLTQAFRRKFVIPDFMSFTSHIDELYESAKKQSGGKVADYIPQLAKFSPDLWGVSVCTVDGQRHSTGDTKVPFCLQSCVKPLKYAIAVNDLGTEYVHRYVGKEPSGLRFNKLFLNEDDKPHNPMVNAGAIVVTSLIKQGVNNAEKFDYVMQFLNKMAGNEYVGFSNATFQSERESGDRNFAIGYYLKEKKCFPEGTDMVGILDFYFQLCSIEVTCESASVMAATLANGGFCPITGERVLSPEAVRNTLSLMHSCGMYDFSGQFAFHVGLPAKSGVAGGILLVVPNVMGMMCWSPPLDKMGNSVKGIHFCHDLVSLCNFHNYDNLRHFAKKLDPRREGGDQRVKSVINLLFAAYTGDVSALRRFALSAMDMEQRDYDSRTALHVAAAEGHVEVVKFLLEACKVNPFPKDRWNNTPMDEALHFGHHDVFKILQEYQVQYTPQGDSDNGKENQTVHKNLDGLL
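Coupled fluorescence readout: glutamate oxidase/HRP/Amplex Red detect glutamate formed by hKGA from L-glutamine (1 mM solution added). Buffer 45 mM KH2PO4 pH 8.2, 0.02% Tween-20; reads at t0 and 30 min RT.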
HP1b binding inh = blocks HP1-beta chromodomain binding to methylated histone tails | P83916 | AlphaScreen HP1-beta / biotin-H3K9me3 peptide binding | Potency, µM (titrated, usually from 114 µM), usual class: inhibitors | 390,000 tested, 0.56% active; also: nearly all actives have a fitted effect of over 70% in size
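Compound inhibition of the preformed complex between 50 nM HP1-beta and 50 nM biotinylated H3K9me3 peptide was read by AlphaScreen. Buffer was PBS pH 7.4 with 0.01% Tween-20. Incubations ran 30 min at room temperature, with 10 ug/mL donor/acceptor beads.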
Hits are given with their value; n = inactive; u = inconclusive; x = not tested or not shown; [ ] = another dose, or the depositor's remark. Calls follow the shape of the dose curve; as a rule, active = well fitted curve in the direction sought with a large enough effect; inconclusive = small, poorly fitted or top-dose-only effect, or another doubt; inactive = no such curve, though single readings can be large; an effect the other way counts as inactive or inconclusive.

SMILES	G9a block	JMJD2A Tudor inh	BAZ2B inh	L3MBTL1 inh	GLS inhibitor	HP1b binding inh
COc1ncc2nc(-c3ccccc3)c(=O)n(C)c2n1	n[0.501 µM]	x	x	x	x	x
O=C(NCCO)Nc1ccc2nsnc2c1	n	n	n	u	n	n
Cc1ccc(S(=O)(=O)NNC(=O)c2ccncc2)cc1	n	79µM	n	n	n	n
Cc1oc(-c2nc3ccccc3n2C)cc1C(=O)c1ccccc1	10µM	u	n	n	n	n
CC(C)C(C=Cc1ccccc1)=NNS(=O)(=O)c1ccccc1	x	x	x	x	n	x
Cc1ccc(CC(=O)Nc2nc3c(s2)CCCC3)cc1	50µM	n	n	x	n	n
COc1ccc(Cl)c2c1[nH]c1nc(SCc3ccccn3)nnc12	2µM	n	n	x	n	n
COc1ccc(CNC(=O)c2oc3c(c2C)-c2nn(Cc4ccc(Cl)cc4)cc2CC3)cc1	n	n	n	x	n	n
O=C(Cc1cccs1)N=Nc1c(O)[nH]c2ccc(Br)cc12	u	u	u	n	n	n
COc1ccccc1NS(=O)(=O)c1cccc(-n2c(O)c(C=Nc3ccccc3C(=O)O)c3ccccc3c2=O)c1	45µM	56µM	40µM	n	n	u
CC1CN(CC(=O)Nc2cc(S(=O)(=O)N3CCCC3)ccc2Cl)CC(C)O1 (stereo not given)	n	n	x	n	n	n
CCOC(=O)N1CCN(C(=S)NC(=O)c2ccnn2C)CC1	20µM	u	n	n	n	n
C=C(C)C(=O)Nc1cccc(C2=NOC3(C2)C[C@H](C(N)=O)N(C(=O)COc2ccc(Cl)cc2)C3)c1 (stereo not given in full)	u	10µM	6.3µM	x	10µM	10µM
CCOC(=O)C1CCCN(C(=O)CCc2ccccc2)C1 (stereo not given)	n	n	n	n	n	n
CC1=NOC(=O)/C1=C\c1ccc(-c2cccc(Cl)c2)o1	25µM	u	u	n	n	n
Cc1ccc(NC(=O)Cn2cnc3sc(C)c(S(=O)(=O)N4CCN(c5ncccn5)CC4)c3c2=O)cc1F	n	n	n	x	n	n
CCn1c2ccccc2c2nc3cc(S(=O)(=O)N4CCOCC4)ccc3nc21	2.24µM	n	n	n	n	u
CCn1c(CN2CCC(C)CC2)nc2cc(NC(=O)c3cccc([N+](=O)[O-])c3)ccc21	n	56.2µM	n	x	n	n
COCCCn1c(=O)c2ccccc2n(Cc2ccccc2)c1=O	6.3µM	n	u	n	n	n
CC(=O)c1ccc(NC(=O)CSc2nc(C3CCCC3)nc3c2c(=O)n(C)c(=O)n3C)cc1	n	n	n	x	n	n
CCOC(=O)NNc1ccc2nonc2c1[N+](=O)[O-]	x	56µM	40µM	32µM	n	u
CCOC(=O)c1c(C)oc2nc(C)nc(N(C)Cc3ccccc3)c12	n	n	n	x	n	n
Cc1cc([N+](=O)[O-])cnc1Sc1nccn1C	n	n	50µM	n	n	n
COc1ccc(NC(=O)CSc2nc3ccccc3n2CC(=O)N(C)C2CCCCC2)cc1	n[12.7 µM]	n	n	x	n	n
Cc1cc(N2C(=O)C(O)=C(C(=O)c3cc4ccccc4o3)C2c2ccc(OC(C)C)cc2)no1 (stereo not given)	35µM	n	n	x	n	n
SMILES	G9a block	JMJD2A Tudor inh	BAZ2B inh	L3MBTL1 inh	GLS inhibitor	HP1b binding inh
Cc1coc2cc3oc(=O)c(CCC(=O)NCc4ccc(Cl)cc4)c(C)c3cc12	n	n	n	x	n	n
COc1ccc(S(=O)(=O)Nc2ccc(O)c3ccccc23)cc1	u	32µM	40µM	28µM	n	u
CC(C)OCc1cc(CN2CCN(c3cccc(C(F)(F)F)c3)CC2)c(O)c2ncccc12	n	u	25.1µM	x	n	n
CCNc1nc(NCC)nc(-n2cc(C(=O)c3cc(Cl)ccc3O)cn2)n1	x	u	x	x	x	n
Cc1ccccc1Nc1c(-c2ccc(N3CCOCC3)cc2)nc2ccc(Cl)cn12	u	u	n	x	n	n
COc1cccc(C(c2sc3ncnn3c2O)N2CC(C)OC(C)C2)c1 (stereo not given)	n	n	n	n	n	n
S=c1[nH]c(-c2ccc(Cl)cc2)cs1	35µM	u	45µM	u	n	n
O=C(CCn1c(=O)oc2ccccc21)NCCCN1CCN(c2ccc(F)cc2)CC1	2.5µM	n	u	n	x	n
CCn1c(C(=O)NCc2ccccc2OC)cc2sccc21	n	u	n	x	n	n
COc1ccc(N2CCN(CCCNC(=O)c3ccc(CS(=O)(=O)c4ccc(Cl)cc4)o3)CC2)cc1	50µM	n	28µM	x	n	n
Nc1nonc1-n1nnc(C(=O)N/N=C/c2c(Cl)cccc2Cl)c1CN1CCOCC1	n	n	n	x	n	n
CCOC(=O)N1CCC(NCCNC(=O)c2ccc(Cl)cc2)CC1	6.31µM	2.82µM	u	n	n	n
COc1ccc(C(=O)Nc2ccccc2N2CCCC2)cc1S(=O)(=O)N1CCOCC1	10µM	n	n	n	n	n
O=c1cc(O)c(Cl)c[nH]1	u	x	x	x	n	x
COc1cc(NS(=O)(=O)c2ccc(N/C=C(\C=O)c3nc4ccccc4o3)cc2)nc(OC)n1	35µM	79µM	79µM	n	n	n
COc1ccc(N2C(=O)CC(Nc3ccc(C)cc3)C2=O)cc1 (stereo not given)	n	n	n	x	n	n
Cn1c(SCC(=O)OCC(=O)c2ccccc2)nnc1-c1cccs1	n	n	n	n	n	n
CC(C)CCNC(=O)Nc1cc(C(=O)NCc2cccc(F)c2)ccc1N1CCCC1	n	n	n	x	n	n
COc1cc(O)c(C(CC(=O)N2CCCC(C)C2)c2ccc(N(C)C)cc2)c(OC)c1 (stereo not given)	u	40µM	50µM	x	n	u
COc1ccc(-c2cc(C3C4C=CCCC4(C)C(=O)N3Cc3ccccc3)ccc2F)cc1OC (stereo not given)	x	n	x	x	x	n
O=C(c1cc(-c2ccc(O)cc2)on1)N1CCN(c2ccccc2)CC1	n	56µM	u	x	n	n
CC(C)(C)C1CCc2[nH]c3ccccc3c(=O)c2C1 (stereo not given)	n	n	n	n	n	n
COc1ccc(OCC(=O)NC(=S)N2CCCc3ccccc32)cc1	u	56µM	50µM	x	n	n
O=c1c(-c2ccccc2)c(-c2ccccc2)oc2cc(O)cc(O)c12	n[0.501 µM]	u	71µM	x	n	n
O=S(=O)(c1ccc(NC(=S)N/N=C/c2ccc(O)c(O)c2)cc1)N1CCOCC1	x	u	u	u	u	n

Compound activity deposited in PubChem by National Center for Advancing Translational Sciences (NCATS).
